MOR-DOR ag: agonists of OPRM1-OPRD1 heterodimerization, primary screen, cell-based, luminescence. Mu-type opioid receptor (Homo sapiens) + Delta-type opioid receptor (Homo sapiens), …. cells. activation, % at 9.3 µM. hit rate 0.3% among 340,000. AID 504326, 2011; in the data active means activation above about 18%;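 further: 0% = vehicle-treated cells and 100% = reference agonist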
Target sequence (P35372 whole entry, looked up): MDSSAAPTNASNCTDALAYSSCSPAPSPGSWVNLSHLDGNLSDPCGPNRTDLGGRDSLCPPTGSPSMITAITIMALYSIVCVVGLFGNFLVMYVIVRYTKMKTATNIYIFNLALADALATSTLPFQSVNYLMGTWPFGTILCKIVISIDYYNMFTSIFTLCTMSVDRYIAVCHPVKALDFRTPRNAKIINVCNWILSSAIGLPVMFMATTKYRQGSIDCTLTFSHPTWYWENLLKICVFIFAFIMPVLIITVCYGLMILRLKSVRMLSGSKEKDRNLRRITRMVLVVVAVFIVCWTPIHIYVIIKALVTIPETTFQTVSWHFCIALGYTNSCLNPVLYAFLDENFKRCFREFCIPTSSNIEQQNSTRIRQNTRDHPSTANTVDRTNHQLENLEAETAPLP
Target sequence (P41143 whole entry, looked up): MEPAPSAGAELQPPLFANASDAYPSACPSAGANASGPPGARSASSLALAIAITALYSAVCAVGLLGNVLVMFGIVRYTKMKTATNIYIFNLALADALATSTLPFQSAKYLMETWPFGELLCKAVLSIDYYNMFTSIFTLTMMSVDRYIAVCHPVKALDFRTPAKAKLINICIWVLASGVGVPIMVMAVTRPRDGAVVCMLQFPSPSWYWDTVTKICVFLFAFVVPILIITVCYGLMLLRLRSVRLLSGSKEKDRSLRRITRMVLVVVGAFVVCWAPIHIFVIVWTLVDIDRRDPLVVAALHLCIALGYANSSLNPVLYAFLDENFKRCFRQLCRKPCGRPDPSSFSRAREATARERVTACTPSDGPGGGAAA
HTR5A inv ag: HTR5A inverse agonists in luminescence cell assay, primary screen, counter-screen for OPRM1-OPRD1 heterodimer inverse agonist project, full-deck HTS. 5-hydroxytryptamine receptor 5A (Homo sapiens), P47898. HTR5A cell line, inverse agonism. inhibition, % at 9.3 µM. hit rate 0.083% among 340,000. AID 504634, 2011; in the data active means inhibition mostly above about 23%, no sharp cut-off; inactive means mostly below about 18%;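 further: 0% = cells with DMSO and 100% = no-cell wells with DMSO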
OPRM1-OPRD1 inv: inverse agonists of MOR-DOR heterodimerization, primary screen, cell-based, luminescence; cell-based MOR-DOR heterodimer luminescence, inverse agonism; inhibition, % at 9.3 µM; hit rate 0.21% among 340,000; in the data active means inhibition above about 22%, passing the limit was not always enough;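 further: 0% = cells with DMSO and 100% = wells without cells with DMSO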
HTR5A ag: HTR5A agonists in luminescence cell assay, primary screen, counter-screen for OPRM1-OPRD1 heterodimer agonist project, full-deck HTS. 5-hydroxytryptamine receptor 5A (Homo sapiens), P47898. cell-based. activation, % at 9.3 µM. hit rate 0.61% among 340,000; in the data active means activation mostly above about 9.5%, no sharp cut-off; inactive means mostly below about 7.6%;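 further: 0% = cells with vehicle only and 100% = reference agonist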
An asterisk follows results filed as active. Compounds with a hit are over-represented: about 1.1% of the library has one in this group of screens.

SMILES | MOR-DOR ag | HTR5A inv ag | OPRM1-OPRD1 inv | HTR5A ag
CC(=O)OCC(=O)C1CCC2C3CC=C4CC(O)CCC4(C)C3CCC12C (stereo not given) | -1.1 | 4.0 | 6.3 | 0.9
COc1cc(C(=O)O)cc(Br)c1OC1CCCC1 | -0.5 | -3.4 | 3.0 | 11.1*
CCCN1CCC(=NNC(=O)c2ccc(Br)o2)CC1 | 0.5 | -7.5 | -2.7 | 2.9
COC(=O)CNC(=O)Cn1c(=O)n(Cc2ccc(F)cc2)c(=O)c2sccc21 | -0.5 | -41.6 | 2.2 | 11.3*
CCOc1ccc(C(=O)Nc2cccc(NC(=O)c3cccs3)c2)cc1[N+](=O)[O-] | 0.3 | -6.9 | -2.4 | -3.7
CSCCC(NC(=O)c1ccccc1)C(=O)NNC(=O)c1csc(N2CCOCC2)n1 (stereo not given) | -5.2 | -0.6 | 17.0 | 5.6
O=C(c1ccc(Cl)c(S(=O)(=O)N2CCCC2)c1)N1CCN(c2ccccn2)CC1 | 2.7 | -66.2 | -13.9 | 11.8*
CCS(=O)(=O)N1Cc2ccccc2CC1C(=O)N(C)CC(=O)Nc1cccc(F)c1 (stereo not given) | -0.9 | 12.3 | 5.8 | 9.9*
CCCN(CC(=O)Nc1ccccc1C)C(=O)c1cccc(S(=O)(=O)N2CCN(c3ccccc3)CC2)c1 | -2.1 | 3.3 | 11.3 | -0.9
CCOC(=O)C1(CCOc2ccccc2)CCN(C(=O)CCSC)CC1 | -3.1 | -23.4 | 15.4 | 6.2
COC(=O)c1cccc(N2C(=O)C(Cl)=C(N3CCOCC3)C2=O)c1 | -1.6 | -42.6 | 8.6 | 6.2
Cc1ccc2c(c1)c1nnc(SCC(=O)Nc3ccc(N(C)C)cc3)nc1n2CC(=O)O | 0.3 | -48.3 | -1.6 | 13.0*
Cc1ccc2c(c1)/C(=C/c1ccccc1C)C(=O)N2 | 6.3 | -5.9 | -29.9 | 1.5
CC(=O)Oc1ccc(/C(C)=N/N2CCN(Cc3ccc(C)cc3)CC2)cc1 | -1.5 | -36.2 | 7.0 | 9.8*
CN(c1ccc(OCC(=O)NC2CCC(O)CC2)cc1)S(=O)(=O)c1ccc(Cl)cc1 (stereo not given) | -1.9 | -0.5 | 9.7 | 0.1
CC(=O)Oc1ccc(C(c2ccc(OC(C)=O)cc2)c2ccccn2)cc1 | 57.9* | -120.3 | -313.0 | 33.7*
CCCc1nnc(NC(=O)CCC(=O)N2CCCCC2CC)s1 (stereo not given) | -2.2 | -15.3 | 12.0 | 9.9*
COc1cc(NC(C(=O)Nc2cccc(C(C)=O)c2)c2ccccc2)cc(OC)c1OC (stereo not given) | 1.7 | -23.3 | -9.3 | 12.7*
NC(=O)Cn1cnc2c(nnn2-c2ccc(F)cc2)c1=O | -2.5 | 5.3 | 14.4 | -1.4
C/C(=N/NS(=O)(=O)c1ccc(C)cc1)c1c[nH]c2ccccc12 | 1.4 | -29.1 | -4.7 | 11.1*
COc1ccccc1NS(=O)(=O)c1cccc(C(=O)N/N=C/c2ccc(C)o2)c1 | -0.8 | -0.2 | 4.4 | 7.3
COc1ccc(C2=NN(c3nc(-c4ccc(CNC(C)=O)cc4)cs3)C(c3ccco3)C2)cc1 (stereo not given) | -0.6 | -19.2 | 3.7 | 6.8
O=C(O/N=C1/CCSc2ccccc21)c1ccc(F)cc1 | 6.0 | -50.1 | -34.5 | 10.3*
CCCn1c(=O)c2[nH]c(-c3ccc(S(=O)(=O)O)cc3)nc2n(CCC)c1=O | -0.9 | -3.6 | 4.9 | 1.4
CSCCC(C(=O)OC1CCOC1=O)N1C(=O)c2ccccc2C1=O (stereo not given) | 0.6 | -23.5 | -2.9 | 8.2
SMILES | MOR-DOR ag | HTR5A inv ag | OPRM1-OPRD1 inv | HTR5A ag
Cc1ccc2oc(C(=O)Nc3nonc3C)c(C)c2c1 | 4.1 | -0.8 | -21.2 | 10.7*
CC(=O)c1c(Cl)nc2cccc3c2c1-c1ccccc1C3=O | 2.2 | -29.0 | -11.2 | 3.5
Cc1[nH]nc2nc(SCC(=O)NCCC3=CCCCC3)n(-c3ccc(Br)cc3)c(=N)c12 | 24.7* | -55.6 | -123.7 | 14.9*
O=C(NCCCN1CCCC1=O)c1ccc2c(c1)NC(=O)C(N1CCOCC1)S2 (stereo not given) | -1.7 | -3.4 | 9.8 | 0.1
CC1=[N+](C)c2ccc3ccccc3c2C1(C)C | 9.5 | -37.0 | -68.9 | 13.1*
Cc1ccc2c(c1)COc1c3ccc(C(=O)N[C@@H](C)CO)cc3nn1-2 | -1.6 | -13.9 | 9.3 | 13.9*
CC(C)C[C@@H](CO)N(Cc1ccccc1)S(=O)(=O)N(Cc1ccccc1)[C@H](CO)CC(C)C | 9.5 | -10.0 | -53.2 | 3.4
CCCS(=O)(=O)N1CCCC(C(=O)NCCCN2CCN(c3ccc(F)cc3)CC2)C1 (stereo not given) | 1.2 | -20.9 | -7.1 | 10.8*
CC(=O)c1ccc(NC(=O)CS(=O)(=O)c2cn(CC(=O)N3CCOCC3)c3ccccc23)cc1 | -4.0 | 7.3 | 13.0 | -1.1
COc1cc(/C=C/C(=O)OCC(=O)Nc2cc(C)c(C)cc2[N+](=O)[O-])ccc1O | -2.3 | -35.8 | 12.2 | 11.4*
CC(=O)Nc1ccc(NC(=O)c2cc([N+](=O)[O-])cc([N+](=O)[O-])c2)cc1 | 5.3 | -22.6 | -27.3 | 2.9
O=C1C(Nc2ccccc2)=CC(c2ccc(O)cc2)N1c1ccccc1 (stereo not given) | -2.6 | -0.3 | 13.9 | 12.5*
Cc1ccc(Cl)cc1N1CCN(C(=O)c2noc(C)c2[N+](=O)[O-])CC1 | 14.9 | -37.4 | -74.8 | 10.0*
O=C(OCc1nc2ccccc2s1)c1ccc([N+](=O)[O-])o1 | 8.9 | -24.4 | -55.4 | 20.1*
O=C(O)COCC(=O)Nc1ccc(-n2cnnn2)cc1 | 1.1 | -26.9 | -5.5 | 10.9*
Cc1ccc(-n2c(-c3ccccc3)c[nH]c2=S)cc1 | 0.0 | 7.7 | 0.0 | 1.0
Cc1cccc(C)c1OCc1cc(C(=O)N(Cc2c(C)nn(C)c2C)C2CC2)no1 | 2.1 | -9.8 | -11.3 | 11.4*
OCCN1CCN(c2ncnc3c2c(-c2ccccc2)cn3-c2ccc(F)cc2)CC1 | -9.5 | 44.2* | 45.0* | -17.1
COc1ccc(-n2nnnc2-c2cccnc2)cc1 | 3.2 | -20.1 | -16.7 | 10.4*
COc1cc(NC(=O)c2ccccc2)ccc1NC(=O)c1cc2ccccc2o1 | 5.9 | 12.8 | -27.6 | -3.6
Cc1cc2ccccc2n1CCNC(=O)COc1ccccc1 | 31.0* | -27.6 | -170.2 | 1.0
O=C(CNc1cccc(S(=O)(=O)N2CCCC2)c1)Nc1cccc(F)c1 | 0.9 | -12.2 | -5.8 | 6.0
CCOC(=O)c1c(-c2ccccc2)oc2cc(CN(C)C)c(O)c(CN(C)C)c12 | -1.0 | -38.5 | 5.2 | 11.9*
CCc1n[nH]c(=S)n1/N=C/c1c(O)ccc2ccccc12 | 2.6 | 6.3 | -12.8 | -1.7
CC1=C(C)/C(=N\OS(=O)(=O)c2ccccc2)C=CC1=O | 61.6* | 18.6 | -331.1 | 3.3
CCOc1ccccc1CN1C(=O)NC2(CCCCCC2)C1=O | -1.2 | -23.6 | 6.2 | 8.8
O=C(CC12CC3CC(CC(C3)C1)C2)NC1CC1 | -3.4 | 3.5 | 16.6 | -1.3
COc1cc(/C=C2\SC(=S)N(Nc3ncc(C(F)(F)F)cc3Cl)C2=O)ccc1O | -0.9 | 40.8* | 5.5 | -9.2
COc1ccc(Nc2nc(Nc3ccc(OC)cc3)nc(-n3[nH]c(=O)c(C)c3C)n2)cc1 | -3.4 | 42.6* | 17.4 | -2.8
NC(N)=NN=C(c1ccc(F)cc1)c1ccc(C(F)(F)F)cc1 | 7.7 | -26.9 | -33.9 | 7.0

Bioassay records from PubChem.
